According to PubChem BioAssay (NCATS):
Inconclusive results are not listed. Active and inactive are the calls of the source. Calls come from the whole dose curve; as a rule, active = well fitted curve in the direction sought with a large enough effect; inconclusive = small, poorly fitted or top-dose-only effect, or another doubt; inactive = no such curve, though single readings can be large; an effect the other way counts as inactive or inconclusive.

Assays:
[1] = target: Cellular tumor antigen p53 (Homo sapiens) (UniProt P04637); assay: Primary qHTS for small molecule compounds that upregulate eGFP-tagged delta133p53alpha (in N-terminal) cells. (AID 2060322); conditions: NCI-H358 eGFP-delta133p53alpha fluorescence, 24 h; activation: hits give high values;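 note: cells pre-induced with doxycycline then dosed without doxycycline; series mostly up to about 56 µM; 0% = DMSO vehicle and 100% = reference activator; nearly all actives have a fitted effect of over 75% in size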
How it was run: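 NCI-H358 cells pre-induced 24 h with 10 ng/ml doxycycline for eGFP-delta133p53alpha, plated dox-free and exposed 24 h at 37C to titrated compounds. Fixed, Hoechst-stained; gated GFP peak intensity by laser scanning cytometry, normalized to DMSO (0%) and 57.5 uM 5-azacytidine (100%).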

[2] = target: Aldehyde dehydrogenase, mitochondrial (Homo sapiens) (UniProt P05091); assay: qHTS for Inhibitors of the Aldehyde Dehydrogenase Family (ALDH2) Primary screen (AID 2061308);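 note: plate controls were vehicle for no effect and reference inhibitor for full effect; nearly all actives have a fitted effect of over 55% in size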
[3] = target: Retinaldehyde dehydrogenase 3 (Homo sapiens) (UniProt P47895); assay: qHTS for Inhibitors of the Aldehyde Dehydrogenase Family (ALDH1A3) Primary screen (AID 2061315);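 note: plate controls were DMSO vehicle for no effect and reference inhibitor for full effect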

Chain of Cellular tumor antigen p53 (Homo sapiens) (P04637 whole entry, looked up): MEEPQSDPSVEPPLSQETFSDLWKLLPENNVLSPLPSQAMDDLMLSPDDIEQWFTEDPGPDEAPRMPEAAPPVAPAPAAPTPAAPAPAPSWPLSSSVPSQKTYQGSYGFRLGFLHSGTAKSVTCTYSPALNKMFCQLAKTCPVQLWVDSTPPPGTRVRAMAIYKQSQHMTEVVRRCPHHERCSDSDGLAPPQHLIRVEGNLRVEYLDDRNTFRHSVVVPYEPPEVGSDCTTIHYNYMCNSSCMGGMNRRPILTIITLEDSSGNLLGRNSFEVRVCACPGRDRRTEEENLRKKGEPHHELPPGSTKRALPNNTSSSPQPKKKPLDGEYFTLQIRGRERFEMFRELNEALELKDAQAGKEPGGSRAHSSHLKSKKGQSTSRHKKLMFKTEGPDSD

CCC(CC)n1ccc2c(C(=O)NCc3c(C)cc(C)[nH]c3=O)cc(C#N)cc21
inactive: activation [1] -3.35% | Potency [2] | Potency [3]

C[C@@]12C[C@]3(O)O[C@H](O1)[C@]1(COC(=O)c4ccccc4)[C@H]3C[C@@]12O[C@@H]1O[C@H](CO)[C@@H](O)[C@H](O)[C@H]1O
inactive: activation [1] 25% | Potency [2] | Potency [3]

CC(=O)O[C@@H]1[C@@H](O)[C@H](O[C@H]2CC[C@]34C[C@]35CC[C@]3(C)[C@@H]([C@@]6(C)CC[C@@H](C(C)(C)O)O6)[C@@H](O)C[C@@]3(C)[C@@H]5C[C@H](O[C@@H]3O[C@H](CO)[C@@H](O)[C@H](O)[C@H]3O)[C@H]4C2(C)C)OC[C@H]1O
inactive: activation [1] 15% | Potency [2] | Potency [3]

COC(=O)CC(O)C1OC(c2ccccc2)C(O)C1O (centres undefined)
inactive: activation [1] -2.29% | Potency [2] | Potency [3]

C=C1CCc2occ(C)c2[C@H]2[C@H]1[C@@]13O[C@@]1(C[C@@H](C)[C@H]3OC(C)=O)[C@H]1O[C@@]21C
inactive: activation [1] -19.6% | Potency [2] | Potency [3]

CC1CCN(C(=O)CC#N)CC1N(C)c1ncnc2[nH]ccc12 (centres undefined)
inactive: activation [1] 1.79% | Potency [2] | Potency [3]

N#CC1C(=O)Nc2scc(-c3ccc(-c4ccccc4O)cc3)c2C1=O (centres undefined)
inactive: activation [1] 17% | Potency [2] | Potency [3]

COC(=O)C1=CO[C@@H](O[C@@H]2O[C@H](CO)[C@@H](O)[C@H](O)[C@H]2O)[C@H]2[C@@H]1C=C[C@]21C=C([C@H](C)OC(=O)/C=C/c2ccc(O[C@@H]3O[C@H](CO)[C@@H](O)[C@H](O)[C@H]3O)cc2)C(=O)O1
inactive: activation [1] -1.79% | Potency [2] | Potency [3]

C=C[C@@]12COC(=O)C(=C)[C@@H]1[C@@H](O)[C@H](C(=C)C(=O)OC)[C@@H](O)C2
inactive: activation [1] -7.63% | Potency [2] | Potency [3]

CN[C@H](CC(C)C)C(=O)N[C@H]1C(=O)N[C@@H](CC(N)=O)C(=O)N[C@H]2C(=O)N[C@H]3C(=O)N[C@H](C(=O)N[C@H](C(=O)O)c4cc(O)cc(O)c4-c4cc3ccc4O)[C@H](O[C@H]3C[C@](C)(N)[C@@H](O)[C@H](C)O3)c3ccc(c(Cl)c3)Oc3cc2cc(c3O[C@@H]2O[C@H](CO)[C@@H](O)[C@H](O)[C@H]2O[C@H]2C[C@](C)(NCc3ccc(-c4ccc(Cl)cc4)cc3)[C@@H](O)[C@H](C)O2)Oc2ccc(cc2Cl)[C@H]1O
inactive: activation [1] 27% | Potency [2] | Potency [3]

CCC/C=C1\OC(=O)C2=C1CCC(O)C2O (centres undefined)
inactive: activation [1] 12.2% | Potency [2] | Potency [3]

CC1OC2OC(=O)C3(C)CC4=C(CO)C5=C(CC(=O)C4(C)C(C1=O)C23)C(C)(C)OC(=O)C5 (centres undefined)
inactive: activation [1] -7.63% | Potency [2] | Potency [3]

CC(=O)O[C@H]1[C@H](O)C[C@@]2(C)C(CC[C@]3(C)C2CC=C2C4CC(C)(C)CC[C@]4(C(=O)O)CC[C@]23C)C1(C)C (some centres undefined)
inactive: activation [1] -12.5% | Potency [2] | Potency [3]

CC(=O)N[C@H]1[C@H](O[C@H]2CC[C@@]3(C)C(CC[C@]4(C)C3CC=C3C5CC(C)(C)CC[C@]5(C(=O)O)C(O)C[C@]34C)C2(C)C)O[C@H](CO[C@@H]2O[C@H](C)[C@H](O)[C@H](O)[C@H]2O[C@@H]2OC[C@@H](O)[C@H](O)[C@H]2O)[C@@H](O)[C@@H]1O (some centres undefined)
inactive: activation [1] 13.4% | Potency [2] | Potency [3]

CC(C)c1ccc(CC(=O)N2CCC[C@@H](c3cccc(OC(C)(C)C(=O)O)c3)C2)cc1
inactive: activation [1] 7% | Potency [2] | Potency [3]

c1nc(NC2CCCCCC2)c2cc(CNC[C@H]3CCCO3)sc2n1
inactive: activation [1] -0.893% | Potency [2] | Potency [3]

COc1ccc(O[C@@H]2O[C@H](CO)[C@@H](O)[C@H](O)[C@H]2O)cc1OC
inactive: activation [1] -17% | Potency [2] | Potency [3]

CC(O)/C=C/C1(O)C(C)C(O[C@@H]2O[C@H](CO)[C@@H](O)[C@H](O)[C@H]2O)C(O)CC1(C)C (some centres undefined)
inactive: activation [1] -10.7% | Potency [2] | Potency [3]

COc1ccc(S(=O)(=O)N2CCC[C@H]2C(=O)Nc2cc(C)cc(C)c2)cc1
inactive: activation [1] -17.2% | Potency [2] | Potency [3]

CC[C@H]1OC(=O)[C@H](C)C(=O)[C@H](C)[C@@H](OC2O[C@H](C)C[C@H](N(C)C)[C@H]2O)[C@@H](C)C[C@@H](C)C(=O)/C=C/[C@]1(C)O (some centres undefined)
inactive: activation [1] -4.58% | Potency [2] | Potency [3]

O=C(/C=C/c1ccc(O)cc1)OC[C@]12O[C@H]1[C@@H](O)[C@@H]1C=CO[C@@H](O[C@@H]3O[C@H](CO)[C@@H](O)[C@H](O)[C@H]3O)[C@@H]12
inactive: activation [1] 18.3% | Potency [2] | Potency [3]

CC1CCC2(C)C(CC(O)C(O)C23CO3)C1(C)CCC1=CC(=O)OC1O (centres undefined)
inactive: activation [1] -12.2% | Potency [2] | Potency [3]

CC1(C)CCC2(C(=O)O)CCC3(C)C(=CCC4C5(C)CCC(O)C(C)(CO)C5C(O)CC43C)C2C1 (centres undefined)
inactive: activation [1] -18.8% | Potency [2] | Potency [3]
